Screening data (PubChem BioAssay)
Rows were chosen to be rich in hits. Some 2.5% of all compounds tested hit in one or more screens of this group.
MEKK2 WT-MEK5 = raises or lowers MEK5 binding to wildtype human MEKK2 PB1 domain. 290,000 tested, 1.1% active. bead flow cytometry, Alexa488-MEK5 binding to MEKK2 WT; actives lie on both sides. AID 1531. binding response (% of control), % at 10 µM; in the data active = binding response below about 67% or above about 130%
MEKK2 mut-MEK5 = signal of MEK5 binding to mutant human MEKK2 PB1 domain | AID 1530 | bead flow cytometry, Alexa488-MEK5 binding to MEKK2 mutant | percent response, % at 10 µM | 290,000 tested, 0.35% active; in the data active = percent response above about 24%, passing the limit was not always enough
MEKK3 PB1 HTS = modulators (inhibitors or enhancers) of MEK5 binding to human MEKK3 PB1 domain. 290,000 tested, 1.4% active. AID 1529. binding response (% of control), % at 10 µM. bead-based flow cytometry, Alexa488-MEK5 binding to MEKK3; actives lie on both sides; 0 = blocked by unlabeled MEK5, 100 = vehicle;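 active = binding response more than 3 SD above or below the average of its plate-row segment, actives on both sides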;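 note: Alexa488 bead fluorescence after subtracting the streptavidin-only scavenger bead signal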
GRK2 inh = inhibitors of human GRK2 displacing RNA aptamer; P25098; bead flow cytometry, FAM-aptamer displacement from GRK2; inhibition of aptamer binding, % at 10 µM; 330,000 tested, 0.59% active; AID 488847;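 active = inhibition of aptamer binding above 40%, roughly 3 SD of noise, on plates passing a quality check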;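 note: median bead fluorescence of bound FAM aptamer so fluorescent compounds give negative values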
Target sequence (P25098 whole entry, looked up): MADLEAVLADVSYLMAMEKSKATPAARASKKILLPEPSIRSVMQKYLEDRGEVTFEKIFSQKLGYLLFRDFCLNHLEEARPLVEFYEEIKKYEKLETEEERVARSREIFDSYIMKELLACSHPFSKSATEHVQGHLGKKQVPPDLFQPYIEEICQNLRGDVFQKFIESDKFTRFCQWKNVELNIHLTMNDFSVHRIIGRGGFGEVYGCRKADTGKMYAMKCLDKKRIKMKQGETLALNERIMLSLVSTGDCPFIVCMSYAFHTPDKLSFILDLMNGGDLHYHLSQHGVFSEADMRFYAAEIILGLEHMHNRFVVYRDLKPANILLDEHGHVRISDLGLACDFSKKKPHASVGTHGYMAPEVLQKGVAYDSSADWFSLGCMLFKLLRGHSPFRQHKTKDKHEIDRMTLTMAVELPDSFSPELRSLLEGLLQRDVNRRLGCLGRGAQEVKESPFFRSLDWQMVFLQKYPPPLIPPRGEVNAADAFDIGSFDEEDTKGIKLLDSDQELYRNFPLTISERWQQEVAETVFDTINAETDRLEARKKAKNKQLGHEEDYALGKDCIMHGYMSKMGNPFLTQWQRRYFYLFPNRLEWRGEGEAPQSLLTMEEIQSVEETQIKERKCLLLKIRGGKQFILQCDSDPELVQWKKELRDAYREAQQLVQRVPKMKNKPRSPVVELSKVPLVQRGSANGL
MEKK2wt confirm = raises or lowers MEK5 binding to wildtype human MEKK2, retest; shares compounds with MEKK3 PB1 HTS; bead flow cytometry, Alexa488-MEK5 binding to MEKK2 WT; actives lie on both sides; binding response (% of control), % at 10 µM; 5,900 tested, 2.4% active; AID 1892; in the data active = binding response below about 16% or above about 210%; inactive = in between
MEKK2mut-MEK5 = signal of MEK5 binding to mutant human MEKK2, retest; shares compounds with MEKK3 PB1 HTS; percent response, % at 10 µM; 5,900 tested, 2% active; bead flow cytometry, Alexa488-MEK5 binding to MEKK2 mutant; AID 1893; in the data active = percent response mostly above about 71%, no sharp cut-off; inactive = mostly below about 38%;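 note: higher means compound restores mutant binding toward wildtype level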
MEKK3-MEK5 inh = MEKK3-MEK5 PB1 inhibition, single concentration confirmation. shares compounds with MEKK3 PB1 HTS. bead flow cytometry, Alexa488-MEK5 binding to MEKK3; active compounds read low. binding response (% of control), % at 10 µM. 5,900 tested, 1.8% active;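 active = binding response below 72% of control, or above a set upper limit, though filed actives all read lower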;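 note: lower values mean stronger disruption of MEK5 binding to MEKK3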
Each line names hits and unclear results; the compound was inactive in the other large screens (follow-up assays come after a bar, where shown); [ ] = another dose, or the depositor's remark.

CCOC(=O)c1c(CC(C)C)csc1/N=C/C1C(=O)CCCC1=O	none
COc1ccc(NC(=O)C2CCC(C)(C(=O)O)C2(C)C)cc1 (stereo not drawn)	none
C#CCOCCOCCOCCNc1nc(N2CCN(C(=O)[C@H]([C@@H](C)CC)n3cc([C@@H](N)Cc4ccc(O)cc4)nn3)CC2)nc(N2CCN(C(=O)[C@H](CCCCN)n3cc([C@@H](N)CC(C)C)nn3)CC2)n1	MEKK2 WT-MEK5 221, MEKK2 mut-MEK5 79 | MEKK2wt confirm inactive | MEKK2mut-MEK5 110 | MEKK3-MEK5 inh inactive
O=c1oc2ccccc2cc1-c1nc2c(s1)CCc1ccccc1-2	MEKK2 WT-MEK5 63[inhibitor] | MEKK2wt confirm inactive | MEKK2mut-MEK5 inactive | MEKK3-MEK5 inh inactive
COc1ccc(CCNC(=O)CSc2nc(O)cc(=O)[nH]2)cc1OC	MEKK3 PB1 HTS 134 | MEKK2wt confirm inactive | MEKK2mut-MEK5 inactive | MEKK3-MEK5 inh inactive
CCC(C)(C)c1ccc(OCCCC[n+]2ccc(C)cc2)c(C(C)(C)CC)c1	MEKK2 WT-MEK5 189, MEKK2 mut-MEK5 56 | MEKK2wt confirm inactive | MEKK2mut-MEK5 inactive | MEKK3-MEK5 inh inactive
Cc1ccc(Cn2c(=N)n(CC(=O)c3ccc([N+](=O)[O-])cc3)c3ccccc32)cc1	MEKK2 WT-MEK5 153, MEKK2 mut-MEK5 60 | MEKK2wt confirm inactive | MEKK2mut-MEK5 inactive | MEKK3-MEK5 inh inactive
Cc1nc(NCc2ccc3c(c2)OCO3)c2oc3ccccc3c2n1	MEKK3 PB1 HTS 70[inhibitor] | MEKK2wt confirm inactive | MEKK2mut-MEK5 inactive | MEKK3-MEK5 inh inactive
O=C(CC(=O)N/N=C/c1c(Cl)cccc1Cl)NCc1cccnc1	none
COc1ccc(-n2nc(C(=O)NCC(=O)NCCCN3CCCCCC3)c3ccccc3c2=O)cc1Cl	MEKK2 WT-MEK5 149 | MEKK2wt confirm inactive | MEKK2mut-MEK5 inactive | MEKK3-MEK5 inh inactive
COc1ccc(OC)c(-c2cc(C(F)(F)F)c3c(n2)sc2c(O)cc(=O)[nH]c23)c1	MEKK3 PB1 HTS 69[inhibitor] | MEKK2wt confirm inactive | MEKK2mut-MEK5 inactive | MEKK3-MEK5 inh inactive
NC(=O)C1CCN(C(=O)CN2CCc3ccccc32)CC1	none
O=S(=O)(c1ccc(SCCOc2ccc(F)cc2)nc1)N1CCCC1	none (no result: MEKK2 WT-MEK5, MEKK2 mut-MEK5, MEKK3 PB1 HTS)
COc1cccc(NC(=O)COC(=O)Cn2c(C)csc2=O)c1	none (no result: MEKK2 WT-MEK5, MEKK2 mut-MEK5, MEKK3 PB1 HTS)
CCOc1ncccc1C(=O)NNC(=O)c1cccc(S(=O)(=O)N2CCOCC2)c1	none (no result: MEKK2 WT-MEK5, MEKK2 mut-MEK5, MEKK3 PB1 HTS)
CN(C1CCCCC1)S(=O)(=O)c1ccc(S(=O)(=O)N2CCN(C(=O)c3ccccc3F)CC2)cc1	MEKK3 PB1 HTS 144 | MEKK2wt confirm inactive | MEKK2mut-MEK5 inactive | MEKK3-MEK5 inh inactive
Cc1cccc(C)c1NC(=S)N(Cc1ccco1)C1CCN(C(C)C)CC1	MEKK3 PB1 HTS 128 | MEKK2wt confirm inactive | MEKK2mut-MEK5 inactive | MEKK3-MEK5 inh inactive
O=c1[nH]ncc(N/N=C\c2ccncc2)c1Cl	MEKK3 PB1 HTS 136 | MEKK2wt confirm inactive | MEKK2mut-MEK5 inactive | MEKK3-MEK5 inh inactive
CN1C(=O)C(C)(C)c2cc(S(=O)(=O)N3CCN(c4cccc(Cl)c4)CC3)ccc21	none
O=C(Nc1cccc(S(=O)(=O)NC2=NCCC2)c1)c1cnc(Cl)c(Cl)c1	none (no result: MEKK2 WT-MEK5, MEKK2 mut-MEK5, MEKK3 PB1 HTS)
O=C(NCC1OCCc2ccccc21)c1ccc(NC(=O)c2ccc(Cl)cc2Cl)cc1 (stereo not drawn)	none
C=CCNC(=S)Nc1ccccc1-c1nnc2n1CCCCC2	none
COc1ccc(/C=N\NC(=O)c2cc(O)c(O)c(O)c2)cc1COc1ccc(C(=O)OCC(C)C)cc1	none
CN(Cc1ccccc1)C(=O)C1CCC(CNS(=O)(=O)c2cccc3cccnc23)CC1 (stereo not drawn)	MEKK3 PB1 HTS 131 | MEKK2wt confirm inactive | MEKK2mut-MEK5 inactive | MEKK3-MEK5 inh inactive
COc1ccc(C(=O)/C=C/Nc2ccc([N+](=O)[O-])cc2)cc1	MEKK3 PB1 HTS 70.0[inhibitor] | MEKK2wt confirm inactive | MEKK2mut-MEK5 inactive | MEKK3-MEK5 inh inactive
COCCNc1nnc(SCC(=O)Nc2nnc(-c3ccccc3)o2)s1	none (no result: MEKK2 WT-MEK5, MEKK2 mut-MEK5, MEKK3 PB1 HTS)
COc1ccc(C2N(C(=O)C(F)(F)F)C(C)CN2S(=O)(=O)c2ccc(C)cc2)cc1 (stereo not drawn)	none
CCOC(=O)c1sc(NC(=O)CN2C(=O)NC3(CCCCCCC3)C2=O)c(C(=O)OCC)c1C	MEKK2 WT-MEK5 25[inhibitor], MEKK3 PB1 HTS 35[inhibitor] | MEKK2wt confirm inactive | MEKK2mut-MEK5 inactive | MEKK3-MEK5 inh inactive
O=C(c1ccc(COc2ccc3c(c2)CCC3)o1)N1CCN(c2ccccc2)CC1	none
CCOC(=O)C1=C(CC)OC(N)=C(C#N)C1c1cccs1 (stereo not drawn)	MEKK3 PB1 HTS 74[inhibitor] | MEKK2wt confirm inactive | MEKK2mut-MEK5 inactive | MEKK3-MEK5 inh inactive
COc1ccc(Cn2ccnc2SCC(=O)NC2CCCC2)cc1	none
CCOc1ccc(Nc2nc(NCC3CCCO3)c3ccccc3n2)cc1 (stereo not drawn)	MEKK2 WT-MEK5 166 | MEKK2wt confirm inactive | MEKK2mut-MEK5 inactive | MEKK3-MEK5 inh inactive
Cc1oc(-c2ccccc2)cc1C(=O)Nc1ccccc1	none
O=C(CSc1nc2ccccc2s1)N1N=C(c2cccs2)CC1c1ccc(F)cc1 (stereo not drawn)	MEKK3 PB1 HTS 73.0[inhibitor] | MEKK2wt confirm inactive | MEKK2mut-MEK5 inactive | MEKK3-MEK5 inh inactive
CCOC(=O)C(NC(=O)NCc1ccc(F)cc1)(OCC)C(F)(F)F (stereo not drawn)	MEKK3 PB1 HTS 128 | MEKK2wt confirm inactive | MEKK2mut-MEK5 inactive | MEKK3-MEK5 inh inactive
CN(CCS(=O)(=O)c1ccc(Cl)cc1)Cc1cccnc1	MEKK3 PB1 HTS 138 | MEKK2wt confirm inactive | MEKK2mut-MEK5 inactive | MEKK3-MEK5 inh inactive
O=S(=O)(c1ccc(F)cc1)n1ccc(-c2cccc(OCc3c(F)cccc3Cl)c2)n1	MEKK2 WT-MEK5 2.0[inhibitor], MEKK3 PB1 HTS 2.0[inhibitor] | MEKK2wt confirm inactive | MEKK2mut-MEK5 inactive | MEKK3-MEK5 inh inactive
CCOCCOC(=O)Cn1cnc2scc(-c3ccc(C)cc3)c2c1=O	none
O=C(Nc1ccc2ccccc2c1)c1cc(F)c(F)cc1Cl	none
O=C(COC(=O)/C=C/c1cccs1)NC(=O)Cc1ccccc1	MEKK3 PB1 HTS 138 | MEKK2wt confirm inactive | MEKK2mut-MEK5 inactive | MEKK3-MEK5 inh inactive
COc1cc(OC)cc(C(=O)NCC2CCCN(C(=O)c3csc(C)n3)C2)c1 (stereo not drawn)	none
COCCNC(=O)COc1ncnc2scc(-c3ccc(F)cc3)c12	MEKK3 PB1 HTS 143 | MEKK2wt confirm inactive | MEKK2mut-MEK5 inactive | MEKK3-MEK5 inh inactive
COc1cc(F)ccc1S(=O)(=O)N1CCN(Cc2ccccc2)CC1	none (no result: GRK2 inh)
CCC(=O)N1CCc2cc(S(=O)(=O)NCCC(=O)NC3CCCCCC3)ccc21	none
COc1ccccc1CNC(=O)c1ccc2nc3[nH]c4ccccc4c3nc2c1	none
Clc1ccc(OCCCN2CCCC2)cc1Cl	MEKK3 PB1 HTS 131 | MEKK2wt confirm inactive | MEKK2mut-MEK5 inactive | MEKK3-MEK5 inh inactive
c1cc(OCCCN2CCCCC2)ccc1CN1CCCCC1	MEKK2 WT-MEK5 190, MEKK2 mut-MEK5 33 | MEKK2wt confirm inactive | MEKK2mut-MEK5 inactive | MEKK3-MEK5 inh inactive
CC(C)c1ccc(N2CC(C)(C)C2=O)cc1	none
O=C(NCc1ccc(Cl)cc1)C(=O)NCC1OCCN1C(=O)c1cccs1 (stereo not drawn)	MEKK3 PB1 HTS 153.0 | MEKK2wt confirm inactive | MEKK2mut-MEK5 inactive | MEKK3-MEK5 inh inactive
